Data published in PubChem BioAssay AID686971 (National Center for Advancing Translational Sciences (NCATS), 2013).
Among all 360,000 compounds or so, about 7,500 (2.1%) were called active. Inconclusive results (about 8%) are left out. Shown is part of a subset that was picked to be rich in actives. A number with no mark means an inactive call. The call rests on the fitted dose curve; in most records, active means well fitted cell-killing curve with a large enough effect; inconclusive means small, poorly fitted or top-dose-only effect, or effect the other way, or another doubt; inactive means no such curve, though single readings can be large or run the other way.

Assay: qHTS for induction of synthetic lethality in tumor cells producing 2HG: qHTS for the HT-1080-IDH1KD cell line;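 on activity, negative = toxicity: 0% = DMSO wells and -100% = cell-free medium wells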
Conditions: HT-1080 IDH1 knockdown viability, ATP luminescence, 48 h; series mostly up to 46.1 µM; activity, negative = toxicity: at the top concentration
Outline: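 Knockdown cells (IDH1KD HT-1080) received compounds 2 h after plating at 750 cells/well and were kept 48 h at 37 °C in 5% FBS RPMI. A CellTiter-Glo luminescence read gave % activity for curve fitting.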
Potency means the concentration at half of the fitted maximal effect.

SMILES | activity, negative = toxicity [%] | Potency
O=C(C(=O)N1CCC(c2ccccc2)CC1)c1ccccc1 | 15.4 | 
N#Cc1ccc(C(C(=O)NCc2ccccc2)n2c(=O)c(-c3ccco3)nc3ccccc32)cc1 (configuration not stated) | -2.37 | 
CCOC(=O)c1c(NC(=O)COC(=O)c2ccc(S(=O)(=O)C(F)F)cc2)sc(C(=O)N(C)C)c1C | -3.1 | 
CC(C)C[C@H]1CN([C@@H](Cc2ccccc2)CN2CCC[C@@H]2CN2C(=O)C(=O)NC[C@@H]2Cc2ccc(O)cc2)C(=O)C(=O)N1CCc1ccccc1 | 3.99 | 
O=C(Nc1ccc(O)cc1)c1ccc(NC(=O)c2ccco2)cc1 |  | 13 µM (active)
CC(C)(C)C1CCC(=O)N2CCC[C@]2(c2ccccc2)C1 (some centres not stated) | 9.93 | 
CC(C)NC(=O)Nc1ccc2c(c1)C(=O)N([C@H](C)CO)C[C@H](C)[C@@H](CN(C)Cc1ccc(C(F)(F)F)cc1)OCCCC[C@@H](C)O2 | -29.9 | 
Nc1nc(NCC2CCCO2)nc(Nc2ccccc2F)c1[N+](=O)[O-] (configuration not stated) | 6.96 | 
C[C@H](CO)N1C[C@H](C)[C@@H](CN(C)C(=O)c2cccc(F)c2)Oc2cc(-c3cncnc3)ccc2S1(=O)=O | 2.86 | 
CCCCNC(=O)OC1CC2CC1[C@H]1CCCCN1C2=O (some centres not stated) |  | 25.9 µM (active)
CCc1nnc(NC(=O)c2ccco2)s1 | 0.444 | 
CSc1ccccc1C(=O)Nc1cccc(C(C)=O)c1 | -6.03 | 
CCOC(=O)c1c(C(C#N)C#N)cc(C)nc1C | -2.16 | 
CC(C)OC(=O)c1ccc(NCc2cc(O)ccc2O)cc1Cl |  | 23.1 µM (active)
CS(=O)(=O)/C(C#N)=C/c1cccn1S(=O)(=O)c1ccc([N+](=O)[O-])cc1 | -6.02 | 
COCCSc1nnc(NC(=O)CCS(=O)(=O)Cc2ccccc2)s1 | -2.55 | 
Cc1nc(N2CCOCC2)sc1C(=O)NN | -18.6 | 
COc1cc2c(cc1OC)CN(CC(=O)Nc1ccc(F)cc1)CC2 | -0.566 | 
CC1(C(=O)NS(=O)(=O)c2cccs2)CCN1C(=O)Cc1ccc(-c2ccccc2)cc1 (configuration not stated) | 0.115 | 
COC(=O)[C@]12CCCCC=C1N(Cc1cccc3ccccc13)C(=O)[C@H](CC(=O)N1CCOCC1)C2 | -1.79 | 
CC(=O)c1cccc(-c2cnc3c(NC=O)cc(-c4ccc(N5CCN(C)CC5)cc4)cn23)c1 | 0.623 | 
O=C(NCC(F)(F)F)c1ccc(S(=O)(=O)NCCc2ccc3c(c2)OCCO3)cc1 | 0.85 | 
C[C@@H]1CN([C@H](C)CO)C(=O)c2cc(Br)cnc2O[C@@H]1CN(C)Cc1cncnc1 | -1.69 | 
COc1ccc(Cn2c(=O)[nH]c3cc(C(=O)N4CCN(C(=O)c5ccco5)CC4)ccc3c2=O)cc1 | 3.12 | 
COc1ccc(C(C(=O)NCc2ccccc2)n2c(=O)c(-c3ccccc3)nc3ccccc32)cc1 (configuration not stated) | -15.2 | 
CC(=O)Nc1ccc(NC(=O)COC(=O)c2ccccc2C(=O)c2ccccc2)cc1 | -3.82 | 

SMILES | activity, negative = toxicity [%] | Potency
N#CCCN(C(=O)Nc1ccc(Cl)c(Cl)c1)C1CCCCC1 | -16.4 | 
COc1ccc(C2CC(c3cccc(OC)c3)=NN2c2ccc(S(N)(=O)=O)cc2)cc1 (configuration not stated) |  | 16.4 µM (active)
O=C1OCCOC2CCCc3oc(-c4ccccc4)c1c32 (configuration not stated) | 6.75 | 
O=C(NCc1ccccn1)[C@@H]1CCCN1C(=O)[C@@H]1CCCN1C(=O)c1ccccc1 | 0.107 | 
COC(=O)C1C(=O)NCC1c1ccc(C)cc1 (configuration not stated) | 15.5 | 
Cc1ccc(-c2cnc(C(O)c3cccc(C)c3C)[nH]2)cc1 (configuration not stated) | 3.28 | 
O=C(CCl)Nc1cccc(CP(=O)(c2ccccc2)c2ccccc2)c1 |  | 5.17 µM (active)
COc1ccc(OCC(O)CN(C)C(=O)C(C)Oc2ccccc2)cc1 (configuration not stated) | -2.85 | 
CC1CN(C(=O)c2cccc(NS(=O)(=O)c3ccc(Br)cc3)c2)CC(C)O1 (configuration not stated) | -2.09 | 
O=C(NCc1ccccc1)C1c2ccccc2OCC(=O)N1CCCN1CCOCC1 (configuration not stated) | 8.29 | 
O=C(N/N=C\c1cccnc1)c1cc(-c2ccccc2)nc2c(Cl)cccc12 |  | 9.2 µM (active)
CC(=O)OC[C@@H]1CN(Cc2ccccc2)C[C@H](n2cnc3c(NCc4ccco4)ncnc32)O1 | 19.6 | 
O=C(NCc1ccccc1)C1c2ccccc2OCC(=O)N1C1CC1 (configuration not stated) | 6.38 | 
O=S(=O)(NCc1cccnc1)c1ccc(Br)s1 | 1.62 | 
Cc1cccc(-n2ncc(Cl)c(Cl)c2=O)c1 |  | 20.6 µM (active)
Cc1ccccc1NC(=O)Cc1nc(COC(=O)c2ccc(C(F)(F)F)cc2)cs1 | 3.99 | 
Cc1cccc(C=CC(=O)c2ccc(Cl)cc2)c1 | -15.3 | 
COCCNc1nc(NCc2ccc(NC(C)=O)cc2)c2sccc2n1 | 0 | 
COc1cccc(NC(=O)CN(C)C(=O)c2cc(Cl)nc3ccccc23)c1 | -3.44 | 
O=C(NCc1cccc(C(F)(F)F)c1)c1ccc2sc(COCCO)nc2c1 | -7.31 | 
O=[N+]([O-])c1c(NCCO)cc(Sc2nc3ccccc3s2)c2nonc12 |  | 3.16 µM (active)
CC(C)(O)C1=C[N+](=O)CC=C1 | 3.42 | 
CCC1NC(=O)c2cccnc2-n2c1nc1ccc(C)cc1c2=O (configuration not stated) | 5.21 | 
CCOc1cc(/C=C(\C#N)c2nc(-c3cccs3)c(NC(C)=O)s2)ccc1O |  | 2.91 µM (active)
COc1ccc(CNc2nc(NCc3ccc(OC)cc3)c3ncn(C4CCCC4)c3n2)cc1 |  | 4.61 µM (active)
COc1cc2nc(Cl)nc(NC3CC3)c2cc1OC | -9.28 | 
